# Source: PubChem BioAssay
# The source made the active and inactive calls.
# What was measured:
# [1] = binders of probe aFSTL3 on microarray, primary screen, stem cell growth factor project, biochemical, small-molecule microarray, fluorescence 635/667 (AID 1064); details: higher = more signal;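 also: measures binding of the biotinylated anti-FSTL3 antibody to printed compounds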
# [2] = binders from COS7 lysate, DM2A8 probe, primary screen, torsin A project, cell lysate, small-molecule microarray, fluorescence 635/667 (AID 1065); details: higher = more signal, COS7 lysate expressing mutant human TOR1A
# [3] = binders of probe aFGF2 on microarray, primary screen, stem cell growth factor project, biochemical, small-molecule microarray, fluorescence 635/667 (AID 1067); details: higher = more signal;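 also: measures binding of biotinylated aFGF2 protein to printed compounds on slides; z-score merges feature fluorescence and signal-to-noise across triplicate slides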
# [4] = binders of probe aFGF10 on microarray, primary screen, stem cell growth factor project, biochemical, small-molecule microarray, fluorescence 635/667 (AID 1071); details: higher = more signal;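 also: score merges 667 nm spot intensity and signal to noise from triplicate slides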
# [5] = target: Neurogenic locus notch homolog protein 2 (Homo sapiens) (UniProt Q04721); test: Notch2 binders on small-molecule microarrays, primary screen, biochemical, small-molecule microarray, 635 nm fluorescence, stem cell growth factors (AID 1073); details: Notch2 binding, higher = more signal
# [6] = target: Pro-neuregulin-1, membrane-bound isoform (Homo sapiens) (UniProt Q02297); test: NRG1 binders on small-molecule microarrays, primary screen, psychiatric disease protein project, biochemical, small-molecule microarray, fluorescence 635/667 (AID 1075); details: NRG1 binding, 635 nm fluorescence, higher = more signal;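 also: score combines 667 nm spot fluorescence with signal to noise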
# [7] = test system: Neuregulin-1 EGF-like domain; test: binders of neuregulin-1 EGF-like domain, primary screen, biochemical, small-molecule microarray, 635 nm fluorescence (AID 1081); details: small-molecule microarray binding, higher = more signal;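 also: binding of the protein to compounds printed on small-molecule microarray slides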
# [8] = FRG1 promoter luciferase signal modulators, primary screen, FRG1 inhibition for FSHD, cell-based, C2C12 myotubes, firefly/Renilla luciferase, luminescence (AID 1084); details: higher = more signal, called active from +8 up or from −8 down
# [9] = binders of probe aFST on microarray, primary screen, stem cell growth factor project, biochemical, small-molecule microarray, fluorescence 635/667 (AID 1086); details: higher = more signal;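 also: score merges 667 nm fluorescence with signal-to-noise of each printed compound spot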
# [10] = binders of probe aHhip on microarray, primary screen, stem cell growth factor project, biochemical, small-molecule microarray, fluorescence 635/667 (AID 1087); details: higher = more signal;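 also: score merges spot fluorescence at 667nm with spot signal to noise ratio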
# [11] = test system: PRMT1 (protein arginine N-methyltransferase 1); test: PRMT1 binders on small-molecule microarrays, primary screen, biochemical, small-molecule microarray, 635 nm fluorescence (AID 1088); details: small-molecule microarray binding, higher = more signal;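 also: binding of Prmt1 protein to compounds spotted on small-molecule microarray slides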
# [12] = yeast growth modulation, basal conditions, primary screen, YJM789 clinical isolate, OD600, 24 h (AID 1089);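 also: growth of clinical yeast isolate S. cerevisiae YJM 789 seeded 1000 cells per well; test concentration not given here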; details: S. cerevisiae YJM789 growth, higher = more signal, called active from +8 up or from −8 down
# [13] = fission yeast growth modulation, primary screen, strain 972, OD600, 24 h, no modulator (AID 1090);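 also: basal condition with compound alone and no growth modifier present; test concentration not given here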; details: S. pombe 972 growth, higher = more signal, called active from +8 up or from −8 down
# [14] = S. cerevisiae growth modulation with rapamycin, primary screen, strain BY4716, OD600, 96 h (AID 1091); details: higher = more signal, called active from +8 up or from −8 down; also: test concentration not given here
# [15] = target: Torsin-1A-interacting protein 2 (Homo sapiens) (UniProt Q8NFQ8); test: LULL1 binders on small-molecule microarray, primary screen, cell lysate, human LULL1 lysate, 635/667 nm fluorescence (AID 1092); details: hLULL1 lysate binding, 635 nm fluorescence, higher = more signal;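 also: probe is lysate of COS7 cells overexpressing human LULL1; score merges per-feature 667 nm fluorescence with signal-to-noise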
# [16] = E. coli growth modulation, two-sided OD650, primary screen, E. coli filamentation project, strain DRC41, 24 h (AID 1093); details: OD650, 24 h, higher = more signal, called active from +8 up or from −8 down;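 also: MC1000 strain lacking acrAB efflux and sulA so SOS filamentation is blocked; test concentration not given here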
# [17] = small-molecule microarray binders of probe aLefty2, primary screen, biochemical, biotinylated probe, 635/667 nm fluorescence (AID 1094); details: higher = more signal;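 also: score merges spot fluorescence near 667 nm with spot signal-to-noise ratio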
# [18] = test system: Noggin (protein binding on small-molecule microarray); test: Noggin binders on small-molecule microarray, primary screen, biochemical, 635/667 nm fluorescence (AID 1095); details: 635 nm fluorescence, higher = more signal;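 also: score merges 667 nm feature fluorescence with signal to noise over triplicate slides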
# [19] = target: Neurogenic locus notch homolog protein 3 (Homo sapiens) (UniProt Q9UM47); test: NOTCH3 binders on small-molecule microarray, primary screen, biochemical, 635/667 nm fluorescence (AID 1096); details: NOTCH3 binding, 635 nm fluorescence, higher = more signal
# [20] = small-molecule microarray binders of probe aEGFR, primary screen, biochemical, biotinylated probe, 635/667 nm fluorescence (AID 1097); details: higher = more signal;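 also: probe is a biotinylated anti-EGFR antibody binding compounds printed on slides; score combines fluorescence near 667 nm and signal to noise of each spot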
# Chain of Neurogenic locus notch homolog protein 2 (Homo sapiens) (Q04721 whole entry, looked up, canonical isoform): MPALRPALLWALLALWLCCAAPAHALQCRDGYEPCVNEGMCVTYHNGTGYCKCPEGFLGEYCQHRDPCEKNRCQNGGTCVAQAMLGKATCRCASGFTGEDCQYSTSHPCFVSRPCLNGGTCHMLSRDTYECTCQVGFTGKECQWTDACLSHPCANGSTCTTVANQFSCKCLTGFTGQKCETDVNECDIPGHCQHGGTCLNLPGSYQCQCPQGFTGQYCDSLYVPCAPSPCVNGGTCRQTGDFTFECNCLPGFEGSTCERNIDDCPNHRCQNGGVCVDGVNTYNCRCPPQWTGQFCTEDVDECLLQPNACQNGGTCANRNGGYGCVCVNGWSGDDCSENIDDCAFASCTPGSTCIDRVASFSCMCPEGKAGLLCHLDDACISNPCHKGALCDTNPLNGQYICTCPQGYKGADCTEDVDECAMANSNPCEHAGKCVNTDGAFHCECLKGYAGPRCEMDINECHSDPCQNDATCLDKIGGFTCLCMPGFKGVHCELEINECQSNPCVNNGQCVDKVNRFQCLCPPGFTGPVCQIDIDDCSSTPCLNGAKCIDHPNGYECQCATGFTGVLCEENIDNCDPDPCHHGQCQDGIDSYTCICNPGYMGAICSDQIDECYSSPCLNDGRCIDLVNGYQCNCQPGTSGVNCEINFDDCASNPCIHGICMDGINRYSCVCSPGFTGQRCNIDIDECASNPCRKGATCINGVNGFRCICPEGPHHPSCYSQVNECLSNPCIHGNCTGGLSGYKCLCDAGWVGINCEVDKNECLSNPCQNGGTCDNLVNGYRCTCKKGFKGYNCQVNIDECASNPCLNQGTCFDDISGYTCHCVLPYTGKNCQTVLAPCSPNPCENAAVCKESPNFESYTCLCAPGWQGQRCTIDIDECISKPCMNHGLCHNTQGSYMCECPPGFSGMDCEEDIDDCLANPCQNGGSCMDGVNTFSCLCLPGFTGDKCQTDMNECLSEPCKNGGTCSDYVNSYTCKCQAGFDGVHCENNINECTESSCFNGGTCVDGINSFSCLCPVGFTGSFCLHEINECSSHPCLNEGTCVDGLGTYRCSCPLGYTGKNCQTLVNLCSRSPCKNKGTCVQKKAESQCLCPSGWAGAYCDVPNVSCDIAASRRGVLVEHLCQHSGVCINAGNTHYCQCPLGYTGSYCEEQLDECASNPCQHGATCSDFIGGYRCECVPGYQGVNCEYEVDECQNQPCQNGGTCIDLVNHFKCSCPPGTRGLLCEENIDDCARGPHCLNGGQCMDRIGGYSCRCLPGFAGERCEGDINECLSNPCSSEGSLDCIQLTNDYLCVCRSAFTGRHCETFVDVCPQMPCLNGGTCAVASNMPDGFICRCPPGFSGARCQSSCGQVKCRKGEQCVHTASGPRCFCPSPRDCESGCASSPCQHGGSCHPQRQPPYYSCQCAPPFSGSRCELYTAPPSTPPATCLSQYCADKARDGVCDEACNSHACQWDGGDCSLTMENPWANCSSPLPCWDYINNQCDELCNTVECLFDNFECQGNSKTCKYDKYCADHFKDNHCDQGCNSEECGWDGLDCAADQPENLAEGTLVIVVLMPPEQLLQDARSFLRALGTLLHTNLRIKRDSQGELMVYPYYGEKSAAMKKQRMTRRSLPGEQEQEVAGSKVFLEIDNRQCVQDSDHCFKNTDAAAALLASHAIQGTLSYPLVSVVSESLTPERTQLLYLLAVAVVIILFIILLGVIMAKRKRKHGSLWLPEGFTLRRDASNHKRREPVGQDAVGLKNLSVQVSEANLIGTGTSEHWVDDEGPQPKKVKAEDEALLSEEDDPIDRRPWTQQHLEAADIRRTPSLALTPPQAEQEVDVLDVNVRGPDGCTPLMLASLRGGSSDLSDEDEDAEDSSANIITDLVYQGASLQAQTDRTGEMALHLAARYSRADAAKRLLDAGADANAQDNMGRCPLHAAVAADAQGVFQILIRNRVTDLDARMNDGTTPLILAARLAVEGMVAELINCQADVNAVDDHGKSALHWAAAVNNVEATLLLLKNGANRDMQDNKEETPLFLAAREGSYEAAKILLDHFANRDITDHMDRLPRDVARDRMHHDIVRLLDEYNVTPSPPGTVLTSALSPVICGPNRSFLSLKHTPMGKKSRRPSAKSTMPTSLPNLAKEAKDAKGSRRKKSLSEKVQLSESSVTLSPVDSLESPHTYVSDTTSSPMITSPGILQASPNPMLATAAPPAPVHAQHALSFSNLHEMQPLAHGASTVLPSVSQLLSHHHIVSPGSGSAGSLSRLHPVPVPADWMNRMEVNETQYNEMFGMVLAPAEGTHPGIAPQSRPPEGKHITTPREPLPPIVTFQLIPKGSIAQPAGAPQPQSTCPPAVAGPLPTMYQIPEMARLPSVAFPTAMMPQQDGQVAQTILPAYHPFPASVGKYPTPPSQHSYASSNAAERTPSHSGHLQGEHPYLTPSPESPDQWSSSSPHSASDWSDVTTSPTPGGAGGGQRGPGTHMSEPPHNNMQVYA
# Chain of Neurogenic locus notch homolog protein 3 (Homo sapiens) (Q9UM47 whole entry, looked up): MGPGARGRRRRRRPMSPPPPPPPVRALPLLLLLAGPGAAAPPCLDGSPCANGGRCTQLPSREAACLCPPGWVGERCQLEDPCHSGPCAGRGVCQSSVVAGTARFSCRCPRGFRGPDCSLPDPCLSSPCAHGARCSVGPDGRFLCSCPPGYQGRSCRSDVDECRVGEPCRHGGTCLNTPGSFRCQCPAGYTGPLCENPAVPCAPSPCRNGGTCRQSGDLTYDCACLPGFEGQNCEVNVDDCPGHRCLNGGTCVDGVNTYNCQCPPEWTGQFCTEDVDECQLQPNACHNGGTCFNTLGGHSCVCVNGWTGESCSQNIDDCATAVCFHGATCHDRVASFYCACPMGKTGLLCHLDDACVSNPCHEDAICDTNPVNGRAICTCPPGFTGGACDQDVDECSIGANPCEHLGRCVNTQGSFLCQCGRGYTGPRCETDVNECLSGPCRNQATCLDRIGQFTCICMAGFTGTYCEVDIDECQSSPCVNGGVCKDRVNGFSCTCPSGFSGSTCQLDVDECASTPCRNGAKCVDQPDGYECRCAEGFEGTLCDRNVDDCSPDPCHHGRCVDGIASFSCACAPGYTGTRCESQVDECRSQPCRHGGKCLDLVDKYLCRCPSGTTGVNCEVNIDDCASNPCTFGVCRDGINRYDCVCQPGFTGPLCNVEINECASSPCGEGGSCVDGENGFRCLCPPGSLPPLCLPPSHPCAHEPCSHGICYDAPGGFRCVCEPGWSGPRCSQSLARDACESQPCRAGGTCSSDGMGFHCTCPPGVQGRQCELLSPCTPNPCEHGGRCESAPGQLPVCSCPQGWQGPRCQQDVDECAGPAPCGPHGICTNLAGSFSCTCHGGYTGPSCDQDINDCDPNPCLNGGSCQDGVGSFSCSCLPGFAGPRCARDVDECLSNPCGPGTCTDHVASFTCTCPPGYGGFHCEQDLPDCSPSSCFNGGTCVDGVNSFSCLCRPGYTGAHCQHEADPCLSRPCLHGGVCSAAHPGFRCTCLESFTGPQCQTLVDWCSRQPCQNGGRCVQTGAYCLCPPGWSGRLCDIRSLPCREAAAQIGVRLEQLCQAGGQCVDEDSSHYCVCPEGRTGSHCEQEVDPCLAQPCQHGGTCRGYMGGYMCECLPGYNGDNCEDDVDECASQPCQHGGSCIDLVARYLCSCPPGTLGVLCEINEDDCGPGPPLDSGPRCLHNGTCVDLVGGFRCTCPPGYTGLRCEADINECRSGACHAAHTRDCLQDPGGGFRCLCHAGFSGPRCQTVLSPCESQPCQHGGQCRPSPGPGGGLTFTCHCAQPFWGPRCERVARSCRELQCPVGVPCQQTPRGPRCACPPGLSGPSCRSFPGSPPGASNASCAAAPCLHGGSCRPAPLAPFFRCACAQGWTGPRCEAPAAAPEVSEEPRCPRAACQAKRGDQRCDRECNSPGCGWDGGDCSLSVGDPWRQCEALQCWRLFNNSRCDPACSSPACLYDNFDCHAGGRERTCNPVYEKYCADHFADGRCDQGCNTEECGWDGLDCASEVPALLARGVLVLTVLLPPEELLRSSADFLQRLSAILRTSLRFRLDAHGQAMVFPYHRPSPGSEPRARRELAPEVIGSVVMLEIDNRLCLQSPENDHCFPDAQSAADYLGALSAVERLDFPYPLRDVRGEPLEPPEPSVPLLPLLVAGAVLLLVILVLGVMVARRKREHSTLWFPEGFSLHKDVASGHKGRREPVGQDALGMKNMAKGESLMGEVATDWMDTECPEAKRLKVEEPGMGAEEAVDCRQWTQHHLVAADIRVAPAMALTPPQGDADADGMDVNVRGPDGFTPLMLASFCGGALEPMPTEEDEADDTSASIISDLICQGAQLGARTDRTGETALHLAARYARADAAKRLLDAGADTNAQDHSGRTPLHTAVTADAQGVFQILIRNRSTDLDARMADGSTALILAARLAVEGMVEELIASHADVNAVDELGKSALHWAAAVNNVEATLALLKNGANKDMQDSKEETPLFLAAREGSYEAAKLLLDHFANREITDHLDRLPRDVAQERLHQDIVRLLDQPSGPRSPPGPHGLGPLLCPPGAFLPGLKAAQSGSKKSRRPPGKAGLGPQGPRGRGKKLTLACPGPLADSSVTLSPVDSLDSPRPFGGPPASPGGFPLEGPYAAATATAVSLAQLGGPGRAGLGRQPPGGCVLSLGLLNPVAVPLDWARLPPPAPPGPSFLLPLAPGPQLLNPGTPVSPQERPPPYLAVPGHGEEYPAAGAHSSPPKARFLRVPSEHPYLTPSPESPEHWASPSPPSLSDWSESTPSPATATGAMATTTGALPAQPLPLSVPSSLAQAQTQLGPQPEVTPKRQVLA
SMILES,composite z-score [1],composite z-score [2],composite z-score [3],composite z-score [4],composite z-score [5],composite z-score [6],composite z-score [7],z-score [8],composite z-score [9],composite z-score [10],composite z-score [11],z-score [12],z-score [13],z-score [14],composite z-score [15],z-score [16],composite z-score [17],composite z-score [18],composite z-score [19],composite z-score [20]
COC(=O)[C@H](C)NC(=O)CCC1CC(OC(=O)NCCc2ccc(F)cc2)CC2(CCCC(COC(=O)NCCOc3ccccc3)O2)O1 (stereo not given in full),-0.443,0.269,-0.0392,0.532,1.34,0.672,0.933,0.907 (inactive),0.238,-0.173,1.46,-0.233 (inactive),0.927 (inactive),1.12 (inactive),2.64,0.219 (inactive),-0.0073,0.724,1.06,-0.106
O=C1C2=CC[C@H]3C(=O)N(c4ccc(F)cc4F)C(=O)[C@H]3[C@H]2[C@H](O)[C@@H]2O[C@H]12,-0.598,0.45,-0.116,0.37,0.291,-0.0808,0.0508,0.264 (inactive),1.14,-0.0994,0.137,-0.892 (inactive),0.151 (inactive),0.0688 (inactive),-0.034,0.601 (inactive),-0.124,0.526,0.634,-0.0967
CCOC(=O)CCN1C(=O)[C@H]2[C@@H]3C(=CC[C@H]2C1=O)C(=O)[C@H]1O[C@H]1[C@H]3O,-0.128,-0.42,-0.137,-0.199,-0.582,-0.426,0.503,-2.91 (inactive),-0.481,-0.137,-0.571,0.151 (inactive),0.0483 (inactive),-0.384 (inactive),-0.0261,-0.518 (inactive),-0.27,-0.861,-1.75,-0.122
C#CCCCON=C1[C@H]2CCn3c(=O)n([C@@H](CC)c4ccccc4)c(=O)n3[C@H]2[C@H](O)[C@@H]2O[C@H]12,-0.409,0.152,0.0047,0.353,0.148,0.24,0.322,0.456 (inactive),-0.0356,-0.261,-0.142,-0.455 (inactive),-1.1 (inactive),-0.533 (inactive),0.883,-0.647 (inactive),-0.114,1.05,0.226,-0.042
CCN1C(=O)[C@H]2[C@H]3[C@H](O)[C@H](O)CC(=NOCC=C(C)CCC=C(C)C)[C@@H]3CC[C@H]2C1=O,-0.524,1.36,-0.146,0.483,0.2,-0.0702,0.91,0.256 (inactive),0.774,-0.0994,1.4,-0.56 (inactive),-1.86 (inactive),-1.3 (inactive),0.915,0.756 (inactive),-0.0973,0.962,1.08,0.095
O=C(NN=C1C[C@@H](O)[C@@H](O)[C@@H]2[C@@H]3C(=O)N(c4ccc(F)cc4F)C(=O)[C@@H]3CC[C@H]12)OCc1ccccc1,0.0775,1.04,-0.152,-0.0134,0.194,1.47,-0.0123,-0.823 (inactive),0.991,0.0854,0.695,-0.0025 (inactive),-2.08 (inactive),-1.69 (inactive),1.88,0.782 (inactive),-0.0309,0.128,0.827,0.0443
COC(=O)[C@@H]1CC[C@H](C)[C@@H](c2ccc(C)cc2)N1C(=O)c1ccc(C=NOC[C@H]2O[C@H](c3ccccc3)C=C[C@@H]2Oc2ccc(OC)cc2)cc1,-0.462,-0.24,-0.154,0.217,-0.0637,0.0379,-0.631,0.434 (inactive),0.044,-0.191,0.391,0.456 (inactive),0.267 (inactive),0.0902 (inactive),-0.703,-0.234 (inactive),-0.0977,-0.0296,0.107,-0.0682
CC(=O)OC[C@H]1O[C@@H](ON=C(C)C)[C@H](OC(C)=O)[C@@H](OC(C)=O)[C@@H]1OC(C)=O,-0.133,1.57,-0.194,-0.526,-0.105,-1.53,-1.47,0.212 (inactive),0.298,-0.283,-0.312,0.559 (inactive),-0.159 (inactive),0.196 (inactive),-1.31,-0.109 (inactive),0.089,0.0419,-1.53,-0.0393
CCCNC(=O)OC[C@H]1O[C@H](CCON=C2C[C@@H](O)[C@@H](O)[C@@H]3[C@@H]4C(=O)N(CC)C(=O)[C@@H]4CC[C@@H]23)C=C[C@@H]1Oc1ccc(OC)cc1,-0.465,0.142,-0.0165,0.64,0.705,0.628,0.898,0.36 (inactive),0.46,-0.0645,1.07,-0.284 (inactive),-0.0922 (inactive),-0.768 (inactive),1.04,0.536 (inactive),-0.0932,0.64,1.05,-0.0605
